Assay outcomes as filed in PubChem BioAssay.
mHTT CaM bind – disrupts binding of mutant huntingtin to calmodulin; P42858; AlphaScreen His-mHTT/GST-CaM binding, luminescence; inhibition, % at 15 µM; 190,000 tested, 3.6% active; AID 1671202
Target sequence (P42858 whole entry, looked up, change not shown): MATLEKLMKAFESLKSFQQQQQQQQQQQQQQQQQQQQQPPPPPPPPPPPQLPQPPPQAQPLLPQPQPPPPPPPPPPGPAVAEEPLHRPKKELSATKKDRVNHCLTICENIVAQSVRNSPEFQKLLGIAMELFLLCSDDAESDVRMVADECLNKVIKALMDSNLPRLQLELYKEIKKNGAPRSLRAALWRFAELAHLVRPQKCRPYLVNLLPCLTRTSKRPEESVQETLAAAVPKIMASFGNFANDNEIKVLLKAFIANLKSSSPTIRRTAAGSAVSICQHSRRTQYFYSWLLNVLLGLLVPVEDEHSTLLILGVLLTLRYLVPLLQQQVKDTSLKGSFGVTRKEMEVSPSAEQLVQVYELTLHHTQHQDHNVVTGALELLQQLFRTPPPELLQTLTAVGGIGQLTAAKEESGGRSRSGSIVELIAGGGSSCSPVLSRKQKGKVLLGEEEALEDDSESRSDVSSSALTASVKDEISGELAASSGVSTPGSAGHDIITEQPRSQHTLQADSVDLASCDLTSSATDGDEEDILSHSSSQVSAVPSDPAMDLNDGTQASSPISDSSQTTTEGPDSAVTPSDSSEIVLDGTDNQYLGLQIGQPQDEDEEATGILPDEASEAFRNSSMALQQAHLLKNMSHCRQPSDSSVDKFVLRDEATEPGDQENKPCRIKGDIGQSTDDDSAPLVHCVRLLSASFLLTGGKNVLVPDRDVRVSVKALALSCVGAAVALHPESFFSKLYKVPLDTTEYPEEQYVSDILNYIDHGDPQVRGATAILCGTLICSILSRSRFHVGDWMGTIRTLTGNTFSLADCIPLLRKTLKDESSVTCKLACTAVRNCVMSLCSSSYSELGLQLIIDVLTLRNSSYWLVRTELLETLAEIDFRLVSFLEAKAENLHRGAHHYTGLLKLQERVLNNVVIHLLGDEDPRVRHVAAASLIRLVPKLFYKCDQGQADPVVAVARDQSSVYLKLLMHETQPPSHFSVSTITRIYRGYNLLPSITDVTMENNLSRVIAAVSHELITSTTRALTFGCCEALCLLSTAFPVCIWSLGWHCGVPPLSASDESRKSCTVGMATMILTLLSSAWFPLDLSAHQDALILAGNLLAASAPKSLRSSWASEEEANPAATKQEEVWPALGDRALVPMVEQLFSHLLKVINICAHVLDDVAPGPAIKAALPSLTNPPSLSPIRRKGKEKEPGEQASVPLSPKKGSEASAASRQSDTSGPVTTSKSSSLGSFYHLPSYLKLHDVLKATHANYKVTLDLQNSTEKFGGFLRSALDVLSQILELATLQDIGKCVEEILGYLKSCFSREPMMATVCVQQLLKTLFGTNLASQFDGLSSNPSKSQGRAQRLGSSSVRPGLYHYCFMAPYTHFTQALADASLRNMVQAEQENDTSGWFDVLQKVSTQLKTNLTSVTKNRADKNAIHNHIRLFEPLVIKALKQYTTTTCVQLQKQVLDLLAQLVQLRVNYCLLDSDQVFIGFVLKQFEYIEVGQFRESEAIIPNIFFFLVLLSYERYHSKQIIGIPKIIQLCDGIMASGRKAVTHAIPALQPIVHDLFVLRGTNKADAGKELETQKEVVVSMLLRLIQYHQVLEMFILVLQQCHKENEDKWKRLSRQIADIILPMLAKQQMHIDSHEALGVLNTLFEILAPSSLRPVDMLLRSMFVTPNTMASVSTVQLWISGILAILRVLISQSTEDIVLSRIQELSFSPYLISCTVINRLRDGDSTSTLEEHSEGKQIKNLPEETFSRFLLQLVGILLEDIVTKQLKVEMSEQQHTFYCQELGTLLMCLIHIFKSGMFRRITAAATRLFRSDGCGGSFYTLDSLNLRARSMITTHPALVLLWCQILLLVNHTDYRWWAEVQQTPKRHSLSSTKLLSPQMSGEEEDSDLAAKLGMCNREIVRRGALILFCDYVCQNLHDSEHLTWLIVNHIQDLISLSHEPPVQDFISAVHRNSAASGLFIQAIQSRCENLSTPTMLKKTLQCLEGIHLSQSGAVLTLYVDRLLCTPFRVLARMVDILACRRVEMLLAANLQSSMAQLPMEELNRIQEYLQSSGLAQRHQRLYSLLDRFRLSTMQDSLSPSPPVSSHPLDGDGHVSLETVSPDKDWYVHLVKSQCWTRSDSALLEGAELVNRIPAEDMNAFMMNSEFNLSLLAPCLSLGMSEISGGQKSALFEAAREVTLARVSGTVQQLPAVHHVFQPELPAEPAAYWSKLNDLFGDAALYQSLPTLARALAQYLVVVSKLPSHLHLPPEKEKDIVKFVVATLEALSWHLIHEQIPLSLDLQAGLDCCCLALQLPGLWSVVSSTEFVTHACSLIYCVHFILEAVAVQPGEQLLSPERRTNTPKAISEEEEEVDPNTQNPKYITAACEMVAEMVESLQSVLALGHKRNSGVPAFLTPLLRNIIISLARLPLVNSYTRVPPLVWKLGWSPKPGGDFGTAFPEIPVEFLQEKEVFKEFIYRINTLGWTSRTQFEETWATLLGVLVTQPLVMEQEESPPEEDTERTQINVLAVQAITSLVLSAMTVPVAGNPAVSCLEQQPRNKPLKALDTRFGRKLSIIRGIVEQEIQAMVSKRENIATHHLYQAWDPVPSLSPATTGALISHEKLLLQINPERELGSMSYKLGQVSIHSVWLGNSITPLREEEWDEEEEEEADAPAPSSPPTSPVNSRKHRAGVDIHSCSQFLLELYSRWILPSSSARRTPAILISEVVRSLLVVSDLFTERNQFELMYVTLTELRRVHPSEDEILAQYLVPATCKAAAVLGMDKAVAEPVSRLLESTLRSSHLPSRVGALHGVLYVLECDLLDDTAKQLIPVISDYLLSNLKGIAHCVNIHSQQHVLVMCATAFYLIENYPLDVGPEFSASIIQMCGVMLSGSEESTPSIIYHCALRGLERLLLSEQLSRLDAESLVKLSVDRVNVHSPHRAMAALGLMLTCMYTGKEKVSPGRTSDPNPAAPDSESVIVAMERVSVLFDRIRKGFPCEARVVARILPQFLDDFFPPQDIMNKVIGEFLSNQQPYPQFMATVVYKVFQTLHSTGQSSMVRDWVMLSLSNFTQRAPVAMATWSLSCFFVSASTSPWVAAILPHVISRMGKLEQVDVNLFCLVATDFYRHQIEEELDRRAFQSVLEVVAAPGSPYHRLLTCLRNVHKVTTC
Pf apPOL block – Pf-apPOL DNA polymerase inhibition; Recombinant Pf-apPOL, molecular beacon fluorescence, 1.5 h; inhibition, % at 10 µM; 210,000 tested, 0.25% active
Large screens that a line does not name were inactive. Only a selection was taken, and hits are over-represented in it overall. No stated cut-off is given here; in the data, active means inhibition above about 50%; inactive means the rest.

O=C(Nc1cccn2c(C3CCC3)nnc12)c1ccccn1	mHTT CaM bind 61
O=C(Nc1nnc(-c2ccc(Br)s2)o1)c1cccs1	none
c1ccc(CN2CCN(Cc3ccccn3)CC2)nc1	none
CCN(CC)c1ccc(NC(=O)COc2ccccc2OC)cc1	mHTT CaM bind 56
COc1ccc(CNC(=O)C2(C)Cc3ccccc3C(=O)N2Cc2ccc(C)cc2)cc1 (centres undefined)	none
COc1cc(C(CCN2CCCC2)c2c(OC)cc(OC)c3c2OC(=O)CC3c2ccc(N(C)C)cc2)cc(OC)c1OC (centres undefined)	mHTT CaM bind 75.0
CC(=O)N1CCCC2(CC(c3ccc(C#N)cc3)=CO2)C1 (centres undefined)	none
COc1cc(NCc2ccc3c(c2)Cc2ccccc2-3)cc(OC)c1OC	mHTT CaM bind 59
NC(=O)C1CCN(c2nc3ccc(-c4cccnc4)nc3s2)CC1	none
Cc1ccc(/C=C2\SC(=O)N(Cc3ccc(F)cc3)C2=O)o1	none
COc1cccc2cc(C(=O)Nc3ccc(N4CCCN(C(=O)C5CC5)CC4)cc3)oc12	mHTT CaM bind 61
CCN1c2cc(Cl)ccc2C(=O)NC12CCN(C(=O)NCc1ccc(C)cc1)CC2	none
Cc1c(C)n(CC(O)CNc2ccc(I)cc2)c2ccccc12 (centres undefined)	mHTT CaM bind 99
CCCNC(=O)c1cnn2c(C)c(Cc3ccc(F)cc3)c(C)nc12	none
O=C(NCCC1CCN(S(=O)(=O)c2ccccc2)CC1)Nc1ccc(F)cc1	none
CCOc1ccc(C2=NC3(CCN(C(C)=O)CC3)NC(c3ccccc3O)C2)cc1 (centres undefined)	mHTT CaM bind 51
Cc1cccc(-n2nc3c(c2NC(=O)c2ccco2)CSC3)c1	mHTT CaM bind 72
CCC(C)(C)OCC(O)CN1CCCC(C)C1 (centres undefined)	none
COc1ccc(C(=O)Nc2ccc(N3CCCC3)cc2)cc1OC	none
COc1cc(OC)cc(C(=O)NCc2ccc(-n3ccnc3)cc2)c1	none
Cc1ccc(-n2cc(-c3ccc4c(c3)OCO4)[nH]c2=O)cc1Cl	mHTT CaM bind 86
CCN(CC)c1ccc(N=C2C(=O)Nc3ccccc32)cc1	mHTT CaM bind 100.0
CCOC(=O)N1CCC2(CC1)N=C(c1ccccc1)CC(c1cc(Cl)ccc1O)N2 (centres undefined)	none
CC(=O)N1CCc2sc(C(=O)N3CCN(c4cccc(Cl)c4)CC3)cc2C1	mHTT CaM bind 78.2
CCOc1ccc2nc(C)cc(Nc3ccc(N4CCOCC4)cc3)c2c1	none
CCN1C(=O)C(=Cc2ccc(O)c(OC)c2)SC1=S	none
Cc1ccc(-c2noc(CS(=O)(=O)c3ccc(F)cc3)n2)cc1	none
Cc1cc(I)cc2c1NC(c1ccc(F)cc1)C1CC=CC21 (centres undefined)	mHTT CaM bind 54
Cc1ccc(F)c(NC(=O)C2CC=CCC2C(=O)O)c1 (centres undefined)	none
COc1ccc(Nc2ncc3c(n2)CCN(Cc2cccc(C)c2)C3)cc1	none
O=C(CN1C(=O)c2ccccc2S1(=O)=O)N1CCCCC1	none
COC(=O)c1cnc2nc(C)ccc2c1Nc1ccccc1	none
CC(CCc1ccccc1)Nc1nc(Cl)nc(NCCN2CCOCC2)n1 (centres undefined)	mHTT CaM bind 62.0
COc1ccccc1/C=C/CN1CCN(c2ccccc2)CC1	none
O=C1c2ccccc2C(=O)c2c1oc1c3c(ccc21)OCN(CCc1ccccc1)C3	mHTT CaM bind 61
CC1=NN(c2ccccc2)C(=O)C1N=Nc1ccc([N+](=O)[O-])cc1 (centres undefined)	none (no result: mHTT CaM bind)
O=C(Cc1csc(NC(=O)c2ccc3c(c2)OCO3)n1)NCc1c(F)cccc1F	none
CN(C)c1ccc(N2C=C(C#N)S(=O)(=O)c3c(F)cccc32)cc1	none
COc1ccc(OC)c(/C=C2/N=C(c3cccc(C)c3)OC2=O)c1	none
N#CC1=C(N)OC(c2ccccc2)=C(n2cnc([N+](=O)[O-])n2)C1c1ccccc1 (centres undefined)	mHTT CaM bind 75
Cc1nn(S(=O)(=O)c2cccc([N+](=O)[O-])c2)c(C)c1Br	none
CC(C)n1c(=O)c(-c2ccc(C(=O)Nc3ccccc3F)cc2)nc2cccnc21	none
OCCCn1c(-c2ccccc2)csc1=Nc1ccccc1	mHTT CaM bind 51.0
C/C(=N\OCc1nc2c3c4c(sc3ncn2n1)CCCC4)c1cccs1	none
COc1cc(OC)c2c(c1C(CCN1CCOCC1)c1ccc(N(C)C)cc1)OC(=O)CC2c1ccc(N(C)C)cc1 (centres undefined)	mHTT CaM bind 99.8
O=C(O)COCC(=O)Nc1ccccn1	none (no result: mHTT CaM bind)
COc1cccc2cc(C(N)=O)c(=Nc3ccc(O)cc3)oc12	mHTT CaM bind 99
CCOc1ccccc1NC(=O)N1CCCC1c1ccccc1F (centres undefined)	none
COCCN1C(=O)Cc2ccccc2C1C(=O)NCc1ccc(OC)cc1 (centres undefined)	none
COc1ncc(-c2ccc(N3C(c4ccsc4)=Cc4ccc(F)cc4C3CC(=O)c3ccco3)cc2)cn1 (centres undefined)	none
CC(=O)N1CCC(COc2ccc(C(=O)N3CCCC3)cc2)CC1	none
COc1ccccc1CC(=O)Nc1cc(C(=O)O)cc(C(=O)O)c1	none
O=C1c2ccccc2C(=O)c2c1oc1c3c(ccc21)OCN(C1CCCC1)C3	mHTT CaM bind 78.0
COc1ccc(C=Nc2ccc(Cl)c([N+](=O)[O-])c2)cc1	none
COC(CNC(=O)c1cccnc1SCc1cccc(Br)c1)OC	none
COc1ccc(-n2nc3c(c2NC(=O)c2cccc(Br)c2)CSC3)cc1	Pf apPOL block 100
COc1ccc(C=C2Oc3cc(O)cc(C)c3C2=O)c(OC)c1OC	none
O=C(CSCc1ccccc1)Nc1nnc(-c2ccsc2)o1	none
Cc1noc(COC2CCN(S(=O)(=O)c3cnc[nH]3)CC2)n1	none
CC(C)NC(=O)N1CCN(Cc2nc3cccnc3n2-c2cccc(F)c2)CC1	none
CCSc1ccccc1C(=O)Nc1nnc(C2CCCCC2)o1	none
O=C(Nc1ccc(F)cc1)c1cc([N+](=O)[O-])nn1Cc1ccccc1	none
Cc1nc2c(C(=O)NC3CC3)cnn2c(C)c1Cc1cccc(Cl)c1	mHTT CaM bind 97
CC(C)CN1CCn2cc(C(=O)NCc3cc(F)ccc3F)nc2C1	none
COc1cc(-c2c(C#N)c(N)nc(SC)c2C#N)cc(OC)c1OC	none
FC(F)(F)c1cc(-c2ccccc2)nc(NCc2cccs2)n1	none
O=[N+]([O-])c1ccc(N2N=C(c3ccc(O)cc3)CC2c2ccc(F)cc2)cc1 (centres undefined)	mHTT CaM bind 98
COc1cc(NCc2cc(OC)c(O)c([N+](=O)[O-])c2)cc(OC)c1	mHTT CaM bind 65
Cc1nnc(NN=C(C(=O)O)C(=O)O)[nH]c1=O	none (no result: Pf apPOL block)
COc1ccc2nc(C(=O)NCc3ccccc3Br)cn2n1	none
Cc1cc(N2C(=O)c3ccc(C(=O)N4CC=C(c5ccccc5)CC4)cc3C2=O)no1	mHTT CaM bind 51.0
